In PubChem BioAssay one finds z-score and composite z-score data, which are given here for 13 compounds.

The source made the active and inactive calls. Unless noted, how the calls were made is not given here.

A short description of experiment [1]: HepG2 liver cancer cell viability effects, profiling panel, resazurin fluorescence, 24 h, PK04 Diversity Set (AID 1172). Further: test concentration not given here. To be noted: higher = more signal. In general terms: Resazurin is reduced to fluorescent resorufin, in cell work by metabolically active cells.
Experiment [2] can be described thus: basal S. cerevisiae growth modulation, no modifier, primary screen, OD600, strain BY4716, 24 h, basal condition (AID 1173). To be noted: OD600, 24 h, higher = more signal, called active from +8 up or from −8 down.
The nature of experiment [3]: MM1S myeloma cell viability, profiling panel, resazurin fluorescence, basal, 24 h, PK04 Diversity Set (AID 1174).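 Further: MM1S multiple myeloma cell line; test concentration not given here.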 The note with it: higher = more signal, called active from +8 up or from −8 down.
The target of experiment [4] is Dihydroorotate dehydrogenase (quinone), mitochondrial (Plasmodium falciparum (isolate 3D7)) (UniProt Q08210). Put plainly: PfDHODH enzyme inhibitors, primary screen, biochemical, C-terminal His tag, absorbance 600 nm (AID 1175).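 Further: recombinant parasite enzyme with a five histidine tag at its C terminus; test concentration not given here.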 The note with it: DCIP absorbance 600 nm, higher = more signal, called active from +8 up or from −8 down.
Experiment [5] in a line: P. aeruginosa biofilm formation inhibitors, primary screen, strain PAO1, LB-PBS medium, absorbance 600 nm (AID 1176). Further: test concentration not given here. To be noted: P. aeruginosa PAO1 growth/biofilm, A600, 12 h; higher = more signal.
The nature of experiment [6]: S. cerevisiae RM11-1a growth modifiers, primary screen, strain RM11-1a, OD600, basal, 24 h (AID 1177).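 Further: cultures grown under basal conditions with no added stressor; test concentration not given here.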 The note with it: OD600, 24 h, higher = more signal, called active from +8 up or from −8 down.
Experiment [7] is described as follows: E. coli acrAB mutant growth effects, primary screen, E. coli filamentation inducers, strain DRC39, OD650, 24 h (AID 1178).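 Further: growth measured as culture turbidity by optical density at 650 nm; test concentration not given here.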 To be noted: higher = more signal, called active from +8 up or from −8 down.
Experiment [8] can be described thus: E. coli acrAB mutant growth effects, primary screen, E. coli filamentation inducers, strain DRC39, OD650, 48 h (AID 1179).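 Further: screen aims at cell division blockers that make cells filament.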 To be noted: E. coli DRC39 delta-acrAB growth, higher = more signal, called active from +8 up or from −8 down.
Experiment [9] can be described thus: RPMI8226 myeloma cell viability, profiling panel, resazurin fluorescence, basal, 24 h, PK04 Diversity Set (AID 1180).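 Further: RPMI8826 multiple myeloma cell line at 5000 cells per well; test concentration not given here.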 To be noted: higher = more signal.
The target of experiment [10] is E3 ubiquitin-protein ligase XIAP (Homo sapiens) (UniProt P98170). Description: XIAP binders, primary screen, biophysical, small-molecule microarray, fluorescence 635 nm (AID 1181).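 Further: score merges 667 nm emission and signal to noise over triplicate slides.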 The note with it: small-molecule microarray binding, higher = more signal.
Chain of E3 ubiquitin-protein ligase XIAP (Homo sapiens) (P98170 whole entry, looked up): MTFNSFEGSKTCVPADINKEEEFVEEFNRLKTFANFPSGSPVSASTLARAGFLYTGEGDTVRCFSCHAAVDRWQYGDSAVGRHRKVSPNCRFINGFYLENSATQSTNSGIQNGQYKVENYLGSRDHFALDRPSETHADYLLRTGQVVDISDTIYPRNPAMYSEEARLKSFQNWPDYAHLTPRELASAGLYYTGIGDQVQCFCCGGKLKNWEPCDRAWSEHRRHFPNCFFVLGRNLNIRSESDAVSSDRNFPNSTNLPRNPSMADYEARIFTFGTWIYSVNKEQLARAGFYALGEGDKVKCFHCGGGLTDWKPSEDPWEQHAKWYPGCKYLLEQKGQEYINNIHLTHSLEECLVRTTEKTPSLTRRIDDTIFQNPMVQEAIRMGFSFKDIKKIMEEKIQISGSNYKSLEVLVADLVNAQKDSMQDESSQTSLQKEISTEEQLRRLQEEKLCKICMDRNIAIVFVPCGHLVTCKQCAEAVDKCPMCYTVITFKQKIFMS

Chain of Dihydroorotate dehydrogenase (quinone), mitochondrial (Plasmodium falciparum (isolate 3D7)) (Q08210 whole entry, looked up): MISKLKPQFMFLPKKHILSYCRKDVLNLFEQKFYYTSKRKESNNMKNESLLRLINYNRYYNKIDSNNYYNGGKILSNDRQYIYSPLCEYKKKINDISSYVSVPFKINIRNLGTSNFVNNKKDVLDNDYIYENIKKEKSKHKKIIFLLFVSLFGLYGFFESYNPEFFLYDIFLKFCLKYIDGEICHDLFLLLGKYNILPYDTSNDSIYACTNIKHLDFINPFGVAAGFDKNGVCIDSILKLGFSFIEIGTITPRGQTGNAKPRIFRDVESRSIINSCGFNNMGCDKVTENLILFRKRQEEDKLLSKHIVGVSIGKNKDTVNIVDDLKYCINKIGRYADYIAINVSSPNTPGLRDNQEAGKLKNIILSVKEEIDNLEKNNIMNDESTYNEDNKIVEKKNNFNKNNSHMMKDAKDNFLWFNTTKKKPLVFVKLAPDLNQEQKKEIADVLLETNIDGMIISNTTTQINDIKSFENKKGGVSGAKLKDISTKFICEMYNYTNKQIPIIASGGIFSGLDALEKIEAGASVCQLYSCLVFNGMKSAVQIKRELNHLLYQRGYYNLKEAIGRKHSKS

With `O=C1C2C=CC(C(O)c3ccc(-c4ccccc4)s3)N(n3cnnc3)C2C(=O)N1Cc1ccccc1` (stereo not given), the z-score in experiment [1] is -0.295; in experiment [2] it was 1.07 (inactive); in [3], -0.559 (inactive); in experiment [5] it was 0.092 (inactive); in [6] it was 0.766 (inactive); in experiment [7], -0.27 (inactive). In addition, the z-score in experiment [8] was -0.0301 (inactive); in experiment [9], -0.259. The composite z-score in [4] is 0.267 (inactive); in experiment [10], 0.296.
Turning to `Cc1c(NC(=O)CC#N)c(=O)n(-c2ccccc2)n1C`, the z-score in [1] was 1.02; in experiment [2], -0.267 (inactive); in experiment [3], 1.07 (inactive); in experiment [5], 0.531 (inactive); in experiment [6] it was -1.25 (inactive); in [7] it was 1.37 (inactive). The results for the z-score in experiment [8] and in experiment [9] were 1.47 (inactive) and 0.526, respectively. In addition, the composite z-score in [4] is -0.544 (inactive); in experiment [10] it was 0.0345.
Regarding `CC(=O)NCCCC[C@@H]1NC(=O)[C@@H]2C[C@H](C(=O)NCCCCCCNC(=O)CS)[C@H](c3ccc(O)cc3)N2C1=O`, the z-score in [1] was 0.107; in experiment [2] it was -0.688 (inactive); in experiment [3], -0.568 (inactive); in experiment [5], -0.434 (inactive); in [6], 0.208 (inactive); in [7], -0.356 (inactive). Besides, the z-score was -0.214 (inactive) in [8] and -0.763 in [9]. For the same compound, the composite z-score is -0.344 (inactive) in experiment [4] and -0.0773 in [10].
Consider `CO[C@H]1O[C@H](CO)[C@@H](OC(=O)Nc2ccc3c(c2)OCO3)[C@H](OC(=O)Nc2ccccc2)[C@H]1OC(=O)Nc1ccccc1`, for which the z-score in experiment [1] was -1.78; in [2], 1.38 (inactive); in experiment [3], -3.14 (inactive); in [5] it was -0.329 (inactive); in experiment [6], 2.93 (inactive); in experiment [7], 0.402 (inactive). For the same compound, the z-score in [8] is -0.728 (inactive); in [9] it was -2.41. In addition, the composite z-score is 1.15 (inactive) in experiment [4] and 0.137 in experiment [10].
For `O=C1C[C@@](C(=O)NC2CC2)(c2ccc([N+](=O)[O-])cc2)[C@@H](c2ccc(CO)cc2)N1CC12CC3CC(CC(C3)C1)C2`, the z-score in [1] is -0.494; in experiment [2], -0.369 (inactive); in experiment [3], -2.23 (inactive); in experiment [5], -0.273 (inactive); in [6] it was 0.0982 (inactive); in experiment [7], -0.284 (inactive). In addition, the z-score in experiment [8] was 0.466 (inactive); in experiment [9] it was -3.25. For the same compound, the composite z-score in experiment [4] is 0.117 (inactive); in [10], 0.0975.
Regarding `COC(=O)C(CC#Cc1ccc2c(c1)[C@]1(C(=O)N2)[C@H](C(=O)NC[C@H](O)c2ccccc2)[C@H]2C(=O)O[C@H](c3ccccc3)[C@H](c3ccccc3)N2[C@@H]1c1ccc(OCCO)cc1)C(=O)OC`, the z-score in experiment [1] was 0.0416; in [2] it was 1.77 (inactive); in [3], -0.0507 (inactive); in experiment [5], 3.42 (inactive); in [6] it was 2.62 (inactive); in [7], 0.389 (inactive). Also, the z-score in experiment [8] was 0.335 (inactive); in [9] it was -0.223. Further, the values for the composite z-score in experiment [4] and in experiment [10] were -16.8 (active) and 0.201, respectively.
As to `Cc1ccc([C@H]2[C@H](C(=O)O)[C@H](Sc3ccccc3)[C@@H](C(C)C)N2S(=O)(=O)c2ccc(C)cc2)cc1`, the z-score in experiment [1] was -1.15; in experiment [2] it was -0.138 (inactive); in experiment [3], -0.498 (inactive); in experiment [5], 0.0362 (inactive); in experiment [6], -0.528 (inactive); in experiment [7], -1.44 (inactive). Also, the z-score was -0.292 (inactive) in [8] and -1.39 in experiment [9]. Further, the composite z-score in experiment [4] was 0.184 (inactive); in experiment [10], 0.603.
With `CCOC(=O)C[C@H]1[C@H](OC(=O)c2ccccc2-c2ccccc2)[C@@H](NC(=O)Cc2ccc(OC)cc2)c2cc(OCCCO)ccc2N1C(=O)c1ccccc1`, the z-score in experiment [1] is -0.532; in [2] it was 0.728 (inactive); in experiment [3], -0.275 (inactive); in experiment [5], -0.0461 (inactive); in experiment [6], 0.799 (inactive); in experiment [7], -0.672 (inactive). Besides, the z-score is -0.79 (inactive) in experiment [8] and -0.155 in [9]. Further, the composite z-score was 0.542 (inactive) in [4] and 0.123 in experiment [10].
Regarding `COc1ccc([Si](C)(C)[C@@H]2[C@@H](CCn3cc([C@H](O)c4ccccc4)nn3)O[C@]3(C(=O)N(Cc4ccc(N5C(=O)c6cccc7cccc5c67)cc4)c4ccccc43)[C@H]2C)cc1`, the z-score in experiment [1] was -0.651; in experiment [2] it was -0.349 (inactive); in experiment [3], -1.66 (inactive); in experiment [5], 0.65 (inactive); in [6], -0.0915 (inactive); in experiment [7] it was 0.954 (inactive). Also, the z-score in experiment [8] is 0.453 (inactive); in [9], -1.01. In addition, the composite z-score in [4] is -0.609 (inactive); in [10], -0.157.
As to `COc1ccc([Si](C)(C)[C@@H]2[C@@H](CCn3cc([C@H](O)c4ccccc4)nn3)O[C@]3(C(=O)N(Cc4cccc(N5CCOC5=O)c4)c4ccccc43)[C@H]2C)cc1`, the z-score in experiment [1] is 0.194; in experiment [2], -0.611 (inactive); in [3] it was -2.91 (inactive); in [5] it was 1.35 (inactive); in experiment [6] it was 1.98 (inactive); in experiment [7], 1.44 (inactive). Also, the z-score in [8] was 1.45 (inactive); in experiment [9], -0.424. The values for the composite z-score in [4] and in experiment [10] were 0.539 (inactive) and -0.102, respectively.
`COCCOC(=O)N1C(=O)[C@@]2(c3cc(C#CCC(C(=O)OC)C(=O)OC)ccc31)[C@H](c1ccc(O)cc1)N1[C@H](c3ccccc3)[C@H](c3ccccc3)OC(=O)[C@H]1[C@@H]2C(N)=O`: the z-score in experiment [1] is -0.2; in experiment [2] it was -0.235 (inactive); in [3], -0.0347 (inactive); in [5], 1.28 (inactive); in experiment [6], 0.332 (inactive); in [7], -0.319 (inactive). Besides, the z-score in experiment [8] is -0.586 (inactive); in [9], -0.777. Also, the composite z-score in experiment [4] is -0.181 (inactive); in [10], 0.098.
On to `CCOC(=O)C1=CCC(c2ccc([N+](=O)[O-])cc2)N(S(=O)(=O)c2ccc(C)cc2)C1` (stereo not given), for which the z-score in experiment [1] was 0.291; in experiment [2] it was 2.15 (inactive); in [3] it was -1.1 (inactive); in experiment [5] it was -0.116 (inactive); in experiment [6], 2.42 (inactive); in experiment [7] it was -0.627 (inactive). The z-score in [8] is -0.418 (inactive); in [9], -1.5. Further, the composite z-score was 0.774 (inactive) in experiment [4] and -0.0513 in experiment [10].
Regarding `C[C@]1(C(=O)NCc2ccccc2)c2ccccc2C(=O)N(Cc2cc(F)cc(C(F)(F)F)c2)[C@H]1c1ccc(CO)cc1`, the z-score in experiment [1] is -0.555; in [2] it was -0.276 (inactive); in experiment [3], -0.179 (inactive); in experiment [5] it was 0.155 (inactive); in experiment [6], 0.179 (inactive); in experiment [7], 1.2 (inactive). Further, the values for the z-score in experiment [8] and in [9] were 1.6 (inactive) and 0.0748, respectively. The composite z-score in [4] was 0.225 (inactive); in experiment [10] it was 0.0256.
